In PubChem BioAssay (NCI):
This is part of a sample that, as a whole, favours compounds with a hit. Of some 79,000 tested, about 15% had one in any assay. Unmarked numbers belong to inactive results. Calls of active or inactive are those of the source. Cut-off read from the data, not from the text of the source: active = growth inhibition above about 70%; inactive = the rest.

Assays:
[1] = NCI Yeast Anticancer Drug Screen. Data for the rad50 strain (AID 155);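 note: 0% = growth of vehicle-only cultures of the same strain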; settings: S. cerevisiae rad50 strain growth inhibition, stronger effect = higher value
Procedure, shortened: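 Relative growth inhibition (compound vs vehicle) was measured in yeast with a defined repair-gene alteration.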

[2] = NCI Yeast Anticancer Drug Screen. Data for the mec2-1 strain (AID 157); settings: S. cerevisiae mec2-1 strain, stronger effect = higher value
Procedure, shortened: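 Vehicle-treated cultures served as reference for growth inhibition of compound-exposed mec2-1 yeast.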

[3] = NCI Yeast Anticancer Drug Screen. Data for the sgs1 mgt1 strain (AID 161);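 note: 0% = growth of cultures given vehicle only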; settings: S. cerevisiae sgs1 mgt1 strain, stronger effect = higher value
Procedure, shortened: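 Test agents were incubated with a DNA-repair-mutant yeast strain. Growth was then read and compared against vehicle-treated controls.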

[4] = NCI Yeast Anticancer Drug Screen. Data for the cln2 rad14 strain (AID 165);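 note: 0% = growth equal to vehicle treated cultures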; settings: S. cerevisiae cln2 rad14 strain, stronger effect = higher value
Procedure, shortened: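 Each compound was tested on cln2 rad14 yeast. Inhibition of growth was calculated against vehicle-exposed controls.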

[5] = NCI Yeast Anticancer Drug Screen. Data for the bub3 strain (AID 167); settings: S. cerevisiae bub3 mutant strain, stronger effect = higher value
Procedure, shortened: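 Screening used yeast with an engineered genetic alteration affecting cell cycle control. Compound-exposed cultures were compared with vehicle cultures, and reduced growth was taken as inhibition.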

[6] = NCI Yeast Anticancer Drug Screen. Data for the mlh1 rad18 strain (AID 175); settings: S. cerevisiae mlh1 rad18 strain growth inhibition, stronger effect = higher value
Procedure, shortened: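 Vehicle-treated cultures served as the reference for growth inhibition in a yeast strain carrying DNA damage repair alterations exposed to each compound.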

[7] = at 5.0 µM (retest, dose inferred, filed as 0.5)
[8] = at 50.0 µM (retest, dose inferred, filed as 5.0)

| Compound | growth inhibition [1, 7] | growth inhibition [1, 8] | growth inhibition ([1]; at 50.0 µM) | growth inhibition [2, 7] | growth inhibition [2, 8] | growth inhibition ([2]; at 50.0 µM) | growth inhibition [3, 7] | growth inhibition [3, 8] | growth inhibition ([3]; at 50.0 µM) | growth inhibition [4, 7] | growth inhibition [4, 8] | growth inhibition ([4]; at 50.0 µM) | growth inhibition [5, 7] | growth inhibition [5, 8] | growth inhibition ([5]; at 50.0 µM) | growth inhibition [6, 7] | growth inhibition [6, 8] | growth inhibition ([6]; at 50.0 µM) |
| --- | --- | --- | --- | --- | --- | --- | --- | --- | --- | --- | --- | --- | --- | --- | --- | --- | --- | --- |
| C[CH2][Sn]1([CH2]C)[O]C(=O)CC(=O)[O]1 | 18% | 37% | 48.2% | 10% | 35% | 70.6% (active) | 14% | 55% | 37.8% | 20% | 19% | 65.8% | 15% | 54% | 59.1% | 16% | 24% | 16.5% |
| COc1cc2c(c3c[n+](C)c4c5cc6c(cc5ccc4c13)OCO6)OCO2 | 98% (active) | 98% (active) | 92.2% (active) | 99% (active) | 99% (active) | 94.8% (active) | 99% (active) | 98% (active) | 93.7% (active) | 98% (active) | 98% (active) | 92.2% (active) | 98% (active) | 97% (active) | 93.1% (active) | 99% (active) | 98% (active) | 92.8% (active) |
| S=C=NC/C(Cl)=C/Cl | 43% | 48% | 71.9% (active) | 49% | 45% | 53.5% | 14% | 89% (active) | 72.5% (active) | 56% | 71% (active) | 56.9% | 35% | 91% (active) | 69.2% | 38% | 46% | 70.5% (active) |
| CN(C)C(=S)Nc1nnc(NC23CC4CC(CC(C4)C2)C3)s1 | -1% | 61% | 96.7% (active) | -29% | 89% (active) | 96.2% (active) | 15% | 60% | 97.8% (active) | -22% | 94% (active) | 95.6% (active) | 3% | 96% (active) | 93% (active) | -2% | 48% | 97% (active) |
| CN(C)C(=S)[S][Hg][c]1ccccc1 | 64% | 87% (active) | 91.3% (active) | 69% | 75% (active) | 93.4% (active) | 101% (active) | 99% (active) | 93.7% (active) | 54% | 99% (active) | 92.8% (active) | 101% (active) | 100% (active) | 92.1% (active) | 52% | 70% (active) | 91.5% (active) |
| CN(C)CC1(N)C(=O)NC(=O)NC1=O | 3% | 10% | 75.7% (active) | 4% | 11% | 78% (active) | 4% | 8% | 47.3% | -1% | -1% | 43.6% | 0% | 8% | 95.2% (active) | -1% | 10% | 46.2% |
| O=C(CBr)OCC(Br)CBr (stereo not given) | 98% (active) | 39% | 99.2% (active) | 99% (active) | 50% | 99% (active) | 99% (active) | 36% | 99.3% (active) | 97% (active) | -4% | 98.8% (active) | 99% (active) | 83% (active) | 99.3% (active) | 99% (active) | 49% | 98.8% (active) |
| C[As](C)SCCC(N)C(=O)NC(CCS[As](C)C)C(=O)O (stereo not given) | 30% | 98% (active) | 88.9% (active) | 20% | 99% (active) | 90.8% (active) | -3% | 99% (active) | 89.8% (active) | 35% | 98% (active) | 92.2% (active) | 2% | 97% (active) | 90% (active) | 27% | 99% (active) | 75.5% (active) |
| O=[N+]([O-])c1ccc(Br)c([N+](=O)[O-])c1 | 83% (active) | 98% (active) | 99% (active) | 7% | 99% (active) | 99.4% (active) | 8% | 98% (active) | 99.2% (active) | -6% | 98% (active) | 98.3% (active) | -15% | 98% (active) | 98.9% (active) | 17% | 98% (active) | 99.2% (active) |
| CCC[CH2][Sn]1([CH2]CCC)[O]CC(C)[O]1 (stereo not given) | 33% | 95% (active) | 86% (active) | 30% | 97% (active) | 90% (active) | 42% | 68% | 88.2% (active) | 34% | 64% | 87.2% (active) | 48% | 97% (active) | 88.3% (active) | 53% | 96% (active) | 86.7% (active) |
